KDM5B inh = KDM5B demethylase inhibition | Potency, µM (series often up to 57.7 µM), usual class: inhibitors | KDM5B demethylase, FDH-coupled NADH fluorescence (FDH is formaldehyde dehydrogenase) | hit rate 2.6% among 220,000; active means well fitted inhibition curve with a large enough effect; further: nearly all actives have a fitted effect of over 70% in size
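KDM5BΔAP (200 nM final) in 50 mM HEPES pH 7.5, 0.01% Tween-20 was preincubated 10 min at RT with compound over a concentration range. Substrate mix (H3K4me3 12.5 µM, α-KG 25 µM, Fe²⁺, ascorbate, NAD⁺, FDH) was added, and NADH fluorescence change over 30 min gave dose-response curves.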
Large screens that a line does not name were inactive; ! = repeats disagree. Only a selection was taken, and hits are over-represented in it overall.

COC(=O)c1cc(OC(=O)c2ccncc2)cc(C(=O)OC)c1	none
COc1ccccc1-c1cc(C(=O)NCCc2ccc(Cl)cc2)c2cnn(C)c2n1	KDM5B inh 79µM
Cc1cc(OCC(=O)OCCCC(=O)c2ccc(F)cc2)ccc1Cl	none
CCONC(=O)c1ccc(NC(=O)c2cccs2)cc1	none
CN1CCN(CCCNC(=O)C2CCc3sc(C(=O)N4CCCCCC4)cc3C2)CC1 (stereo not given)	none
CCOC(=O)c1scc(-c2ccccc2)c1S(=O)(=O)Nc1cc(C)cc(C)c1	none
c1ccc2cc(CNCCN3CCCC3)ccc2c1	none
CC(=O)NCCc1ccc(C(=O)COC(=O)c2cc(C)ccc2O)s1	none
O=C1NC(=NC2CCCC2)C2(CCN(Cc3ccc(F)cc3)C2)N1c1cc(F)cc(F)c1 (stereo not given)	none
COc1ccc(CC(=O)Nc2ccc3n(c2=O)C[C@H]2C[C@@H]3CN(C(=O)c3ccc(-c4ccccc4)cc3)C2)cc1	KDM5B inh 25.1µM
CN(C)c1ccc(CN2Cc3[nH]cnc3C[C@H]2c2nc(-c3ccncc3)no2)cc1	none
Fc1cc(Cl)ccc1C1c2nc[nH]c2CCN1Cc1ccccn1 (stereo not given)	none
Cc1cccc(OCC2(CNS(=O)(=O)c3ccc(F)cc3)C[C@@H](O)[C@@H](O)C2)n1 (stereo not given in full)	none
Cn1nccc1C(=O)N1CCC(OC2CCN(Cc3cccnc3)CC2)CC1	none
CC(=O)Nc1ccc(CN2CCC3(C2)C(=O)Nc2ccccc23)cc1 (stereo not given)	none
Cc1nn2c(c1-c1ccccc1[S+](C)(=O)[O-])N(CCCc1ccccc1)CCC2	KDM5B inh 25.1µM
COc1nc2nc(CCc3ccccc3)n(C)c2cc1-c1ccc(CO)cc1	KDM5B inh 35µM
CN(CC(=O)Nc1ccc(Cl)c(Cl)c1)S(=O)(=O)Cc1ccc(F)cc1	none
Cc1cc(C)n2ncc(C(=O)NCc3cc4n(n3)CCN(C(=O)N(C)C)C4)c2n1	KDM5B inh 32µM
N#Cc1cccc(CN[C@@H]2CO[C@H](CNC(=O)c3cccs3)[C@H]2O)c1	none
CC(C)c1ccc2oc(=O)cc(CN3CCC(C(N)=O)CC3)c2c1	none
CC(C)C(NC(=O)Cc1n[nH]c(=O)c2ccccc12)c1ccc(C(C)(C)C)cc1 (stereo not given)	none
Cc1ccc2nc(C)cc(C(=O)N(C)C3CCS(=O)(=O)C3)c2c1 (stereo not given)	none
CCNC(=O)N1CCCC1c1noc(COc2ccc(F)cc2)n1 (stereo not given)	none
Cc1cccc(CN2CCCC3(CCN(C(=O)c4ccc(=O)[nH]c4)C3)C2=O)c1 (stereo not given)	KDM5B inh 12.6µM
COCc1cn(C[C@H]2C[C@@H](NC(=O)c3cncnc3)[C@H](O)[C@@H]2O)nn1	none
NC(=O)Cc1c[nH]c2ncc(-c3cccc(CO)c3)cc12	KDM5B inh 32µM
CCOC(CNC(=O)CS(=O)Cc1nc(-c2ccccc2)oc1C)OCC (stereo not given)	none
CC(C)C(=O)N1Cc2ccccc2CC2(CCCN(Cc3ccccc3)C2)C1 (stereo not given)	none
CCOc1cc(CN(CC(=O)NC2CCCCC2)C2CC2)ccc1OC(F)F	none
CCc1noc(-c2ccn3c(CNC(=O)c4cc(Cl)ccc4OC)nnc3c2)n1	none
COCCCNC(=O)N[C@@H]1CN(c2ncccn2)C[C@H]1CN(C)C	KDM5B inh 32µM
Cc1cn2nc(C(=O)Nc3ccc4c(c3)OCCO4)cc2c(N(C)Cc2ccccc2)n1	KDM5B inh 28µM
COc1cccc(CN2Cc3nc(-c4c(C)noc4C)ccc3OCC2=O)c1	none
O=C(O)CCCC(=O)N1CCN2C(=O)c3cc(Br)ccc3NC(=O)[C@@H]2C1	none
CNC(=O)[C@@H]1C[C@H](Oc2ccccc2)CN1C(=O)C1(C)CCCCC1	none
COc1ccc(N2C(=O)CCS2(=O)=O)cc1S(=O)(=O)N1CCCCC1	none
C#CCNC(=O)c1ccc2ccccc2n1	none
Cc1nn(-c2ccccc2)c(NC(=O)c2ccco2)c(-c2ccccc2)c1=O	none
COc1ccc(CN(C)c2ccc(-c3nc(-c4ccccc4)no3)cc2[N+](=O)[O-])cc1	none
Nc1nccc(N2CCC3(CCC(=O)N(CC4CCCO4)C3)CC2)n1 (stereo not given)	none
O=C(NCc1ccccc1Cl)C(=O)Nc1cccc2[nH]ccc12	none
CC(C)c1ccc(N2C(=S)N[C@H]3[C@@H](O)[C@H](O)C[C@@H](C(=O)N(C)Cc4ccccc4)[C@H]32)cc1	none
CCC(CNC(=O)c1cc2ccccc2oc1=O)c1ccccc1 (stereo not given)	none
COc1ccc(C(=O)N2CC[C@H](c3nnc(-c4ccccc4OC)o3)C2)cc1OC	none
COCCNc1ncccc1-c1noc([C@@H]2CCCN2CC(C)(C)C)n1	KDM5B inh 35µM
Cc1ccc(C(=O)Nc2cccc3cccnc23)cc1	none
O=C(c1ccc2c(c1)OCO2)N1CC2CC(C1)[C@H]1CCCC(=O)N1C2 (stereo not given in full)	none
CCOCCCNC(=O)C1CCCCC1	none
O=C(CSc1nc2ccccc2c(=O)n1-c1ccc(F)cc1F)NC(=O)NC1CCCC1	none
CC(Cn1cccn1)Nc1ccc(-c2nc(-c3ccccc3F)no2)cn1 (stereo not given)	KDM5B inh 28µM
Cc1cc(C(=O)NCc2cccnc2N(C)C)no1	none
